# From PubChem
# JMJD2A Tudor inh: JMJD2A Tudor domain (human) inhibition; O75164; 390,000 tested, 4.4% active; AlphaScreen JMJD2A-Tudor / H3K4me3 peptide binding; Potency, µM (top dose mostly 114 µM), inactives show at the highest dose activity change, negative = inhibition, hits mostly inhibitors; note: % is set by controls: 0 for no effect and ±100 for the full control effect; nearly all actives have a fitted effect of over 50% in size
# Sfp PPTase inh: Sfp phosphopantetheinyl transferase inhibition; Q9F4F7; Potency, µM, without a hit: largest response in the series, negative = inhibition, most hits filed as inhibitors; AID 1490; Biochemical Sfp PPTase activity, qHTS; 310,000 tested, 3.5% active;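 note: the enzyme is Sfp with the accession as filed and its product quenches rhodamine fluorescence; 0% = enzyme reaction without inhibitor and -100% = no enzyme wells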
#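 Compounds were incubated with enzyme (final 15 nM) for 15 min at room temperature before substrate addition started the reaction. Fluorescence at 525 nm excitation, 598 nm emission was recorded immediately and after 30 minutes.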
# HP1b binding inh: HP1-beta chromodomain-methylated histone interaction inhibition; AlphaScreen HP1-beta / biotin-H3K9me3 peptide binding; Potency, µM (doses to about 114 µM), for the others: at the top dose activity change, negative = inhibition, usual class: inhibitors; P83916; AID 540317; 390,000 tested, 0.56% active; note: nearly all actives have a fitted effect of over 70% in size
# Target sequence (P83916 whole entry, looked up): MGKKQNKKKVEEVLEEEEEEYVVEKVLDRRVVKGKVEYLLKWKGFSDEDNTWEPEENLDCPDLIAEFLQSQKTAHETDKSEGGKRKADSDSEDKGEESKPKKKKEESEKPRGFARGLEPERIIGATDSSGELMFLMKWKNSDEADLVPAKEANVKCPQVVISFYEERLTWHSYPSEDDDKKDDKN
#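 Compound inhibition of the preformed complex between 50 nM HP1-beta and 50 nM biotinylated H3K9me3 peptide was read by AlphaScreen. Buffer was PBS pH 7.4 with 0.01% Tween-20. Incubations ran 30 min at room temperature, with 10 ug/mL donor/acceptor beads.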
# G9a block: inhibitors of human histone lysine methyltransferase G9a; Q96KQ7; G9a H3K9 monomethylation, AlphaScreen, 2 h; Potency, µM (highest dose often 102 µM), for the others: at the highest dose activity, negative = inhibition, most hits filed as inhibitors; 350,000 tested, 8.8% active; AID 504332; note: % is set by controls: 0 for no effect and ±100 for the full control effect; nearly all actives have a fitted effect of over 75% in size
# Target sequence (Q96KQ7 913-1193 limits assumed): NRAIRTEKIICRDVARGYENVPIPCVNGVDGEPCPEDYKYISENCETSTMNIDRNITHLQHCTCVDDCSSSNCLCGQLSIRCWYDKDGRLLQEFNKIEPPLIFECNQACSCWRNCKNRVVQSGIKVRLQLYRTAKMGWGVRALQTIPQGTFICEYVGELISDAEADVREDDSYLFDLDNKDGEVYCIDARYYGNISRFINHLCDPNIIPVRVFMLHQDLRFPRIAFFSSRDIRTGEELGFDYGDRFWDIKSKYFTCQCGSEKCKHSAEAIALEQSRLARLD
#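 AlphaScreen detection with an anti-monomethyl H3K9 antibody quantified product after a 2 h room-temperature reaction containing 500 nM biotinylated H3K9 peptide, 20 µM SAM and 20 nM enzyme, which had been preincubated 15 min with compound.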
# BAZ2B inh: blocks human BAZ2B; 360,000 tested, 4.4% active; AlphaScreen BAZ2B-H3K14Ac peptide displacement; Q9UIF8; Potency, µM (titrated, usually from 114 µM), inactives show at the top dose activity change, negative = inhibition, actives largely listed as inhibitors; note: % is set by controls: 0 for no effect and ±100 for the full control effect; nearly all actives have a fitted effect of over 60% in size
#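 In this displacement format the biotinylated H3(5-23) peptide acetylated at Lys14 serves as ligand at 50 nM, with BAZ2B at 50 nM in PBS pH 7.4 containing 0.01% Tween-20. Donor and acceptor beads are 10 ug/mL final.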
# An asterisk follows results filed as active; ? = inconclusive; nt = no result given; ! = not active in a repeat; [ ] = another dose, or the depositor's remark. An excerpt weighted towards active compounds, which were near 12% of everything screened. Calls come from the whole dose curve; as a rule, active = well fitted curve in the direction sought with a large enough effect; inconclusive = small, poorly fitted or top-dose-only effect, or another doubt; inactive = no such curve, though single readings can be large; an effect the other way counts as inactive or inconclusive. Potency is the fitted concentration of half-maximal effect.
SMILES,JMJD2A Tudor inh,Sfp PPTase inh,HP1b binding inh,G9a block,BAZ2B inh
Cc1ccc(C(=O)NC(=S)Nc2ccc(Oc3ccc(Cl)cc3)cc2)cc1,-15%,11%,3%,-16%,-27%
O=C(Nc1ccc(NC(=O)c2ccccc2Br)cc1)c1ccccc1,-15%,9%,55%,nt,8%
COCCNC(=O)CN1C(=O)NC2(CCCc3cc(OC)ccc32)C1=O (stereo not drawn),0%,15%,25%,-11%[2.33 µM],6%
C/C(CCN1CCCc2nc(C)c(C)cc21)=N\O[C@@H](C)c1cn([C@@H]2COC[C@@H]2O)nn1,nt,-4%,nt,nt,nt
CCN(CC)N=Nc1[nH]nc2nc(C)cc(C)c12,-23%[11.4 µM],-12%,-11%,nt,0%
Cc1ccncc1C(=O)O,nt,12%,nt,nt,nt
CCCN(C(=O)Cn1nc(C)c([N+](=O)[O-])c1C)c1c(N)n(Cc2ccccc2)c(=O)[nH]c1=O,-3%,nt,21%,45µM*,9%
Cn1ccc(C(=O)NC(=S)Nc2ccc([N+](=O)[O-])cc2O)n1,-28%,?,-3%,25µM*,-32%
CCCC(O)c1nc2ccccc2n1CCCCOc1ccc(OC)cc1 (stereo not drawn),-14%,nt,38%,-25%[59 µM],-8%
CCOC(=O)N/N=C/c1cc(C)n(-c2ccccc2)c1C,-31%,9%,5%,?,-29%
CN1CCN(c2ccc(NC(=O)c3ccc(-c4ccc(Cl)cc4)o3)cc2)CC1,?,-23%,-18%,nt,8.9µM*
CC(=O)N1CCC(N(CCN2CCOCC2)C(=S)Nc2ccc(C)cc2)CC1,-20%,50µM*,32%,?,-9%
CCOC(=O)COc1ccc2c(=O)cc(-c3ccccc3)oc2c1,-9%,7%,30%,nt,2%
CN(C)c1ccc(CNC(=O)c2cc3ccccn3n2)cc1,?,nt,-12%,16µM*,?
CC(C)(C)C(=O)Nc1sc2c(c1C(=O)Nc1ccccn1)CCCC2,45µM*,14%,12%,-9%,6%
CCN(CC)CCCN1C(=O)C(O)=C(C(=O)c2ccco2)C1c1ccc(C)o1 (stereo not drawn),?,nt,16%,nt,nt
CSCC[C@H](NC(=O)[C@H](CC(C)C)N1CCC(NC(=O)[C@@H](NC(=O)[C@H](Cc2ccccc2)NC(=O)[C@H](CO)NC(=O)[C@H](CC(=O)O)NC(=O)[C@@H](N)CCCCN)C(C)C)C1=O)C(N)=O (stereo partly drawn),nt,-29%,nt,nt,nt
CCN(c1ccccc1)S(=O)(=O)c1ccc(OC)c(NC(=O)C2CC(=O)N(Cc3ccccc3)C2)c1 (stereo not drawn),-33%,12%,21%,56µM*,-27%
CC1(C)Cc2c(C#N)c(NCCO)nc(-c3ccco3)c2CO1,13%,16µM*,53%,40µM*,-2%
O=C(CSCCc1ccccn1)Nc1ccc(Br)cn1,-7%,8%,11%,48%[59 µM],-2%
C/C(=N\Nc1nccnc1Cl)c1ccc(Br)cc1,-20%,8%,4%,4%,-1%
COc1cccc(C(=O)Nc2nc(C)cs2)c1,11%,6%,45%,0%[59 µM],-20%
COc1ccc(NCc2cccn2-c2nnc(N3CCCCCC3)s2)cc1,45µM*,nt,?,?,-39%[57.1 µM]
CC(C)NC(=O)CSc1nc(Cc2cccs2)nc2ccccc12,-31%,-3%,27%,25µM*,1%
O=[N+]([O-])c1ccccc1N=Nc1ccc(O)cc1O,56µM*,nt,?,nt,nt
SMILES,JMJD2A Tudor inh,Sfp PPTase inh,HP1b binding inh,G9a block,BAZ2B inh
CCN(CC(=O)Nc1ccccc1C(F)(F)F)C(=O)C1CCC1,-9%,nt,25%,7%[59 µM],-4%
CCN(CC)c1ccc(NC(=S)Nc2ccc(F)cc2)cc1,35µM*,45µM*,25µM*,13µM*,22µM*
CC(=O)c1ccc(S(=O)(=O)N2CCN(CCOc3ccccc3)CC2)cc1,-17%,nt,25%,nt,nt
Cc1cccc(C(=O)OCC(=O)Nc2ccccc2C(=O)NC2CC2)c1,1%,nt,36%,?,0%
COn1c(SC(C)C)nc2ccccc2c1=O,11%,-9%,15%,1%[12.7 µM],7%
Cc1ccc(OCC(=O)N2CCCCC2)c(Br)c1,-3%,16%,27%,21%[59 µM],-5%
COc1ccc(-c2nc3ccc(NC(C)=O)cc3c(=O)n2Cc2ccccc2)cc1COc1ccc(NC(C)=O)cc1,?,nt,19%,nt,nt
Cc1nc(N2CCN(C)CC2)c2sc(=S)n(-c3ccccc3)c2n1,6%,-12%,38%,40µM*,-2%
O=C(NCc1nnc(SCC(=O)N2CCN(c3ccccc3)CC2)o1)c1ccc(F)cc1,-11%,-18%,63%,79µM*,-25%
C/C(CCc1oc2ccccc2c1-c1ccc(C)o1)=N/O,56µM*,28µM*,-28%,?,?
S=c1[nH]nc(-c2ccccc2Cl)n1CC1CCCO1 (stereo not drawn),40µM*,?,29%,5µM*,-30%
CCOC(=O)c1ccc(S(=O)(=O)N2CCN(CC(O)COc3cccc(C(C)=O)c3)CC2)cc1 (stereo not drawn),18µM*,-20%,-13%,-9%,79µM*
O=C(NN1C(=O)C2C3C=CC(O3)C2C1=O)c1cccc(Br)c1 (stereo not drawn),3%,40µM*,46%,?,-11%
O=C(CN1CCN(c2ccc(F)cc2)CC1)c1ccc2c(c1)OCO2,-28%,-21%,31%,32µM*,-24%
CC(=O)Oc1ccc(C(=O)[C@H]2[C@H]3C(=O)N(c4cccc5ccccc45)C(=O)[C@H]3[C@@H]3C=CC=NN32)cc1,?,?,-20%,?,?
COC(=O)C1(C(=O)OC)CC2=C[C@H](CC2=O)Cc2ccccc2[C@@H]1C[N+](=O)[O-],nt,-14%,nt,nt,nt
S=c1[nH]cc(Cc2ccccc2)s1,4µM*,?,?,1.8µM*,-32%
Cc1ccc2cc(NC(=O)c3ccccc3C)ccc2n1,-8%,10%,34%,-9%,-9%
OCCC1CN(Cc2cc(F)ccc2F)CCN1CCCc1ccccc1 (stereo not drawn),-14%,9%,30%,nt,2%
CCNc1ncc2nc(-c3cn(C)c4ccccc34)c(=O)n(C)c2n1,nt,10%,nt,-10%[0.501 µM],nt
CC(=O)OCC1C2CC[C@H]3C(OCc4ccc(F)cc4C(F)(F)F)OC[C@]4(C)[C@H]3C2=C(CN4C(=O)OC(C)(C)C)[C@H](C)C1COC(C)=O (stereo partly drawn),nt,38%,nt,nt,nt
CSCCC(NC(=O)c1ccccc1Cl)C(=O)Nc1cccc(S(=O)(=O)N2CCCC2)c1 (stereo not drawn),-4%,nt,41%,45µM*,-10%
CC1(C)OC2C(CO)OC(n3cnc4c(=O)[nH]cnc43)C2O1 (stereo not drawn),nt,9%,nt,nt,nt
